From PubChem BioAssay (NCI)
Where “and” joins values, the source holds several entries; their conditions need not be identical. Equal values may be shown once. About 83,000 compounds went through this panel and 20% of them were active in at least one assay; those are over-represented in the sample as a whole.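 In brief: 96-well plates, 48 h treatment, single concentration, percent growth endpoint.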 Calls of active or inactive are those of the source. Rule for the calls: active = growth percent below 10; inactive = the rest.

Legend:
Experiment in all cases: NCI-60 one-dose screen, 48 h (100 = growth as untreated, 0 = no growth, -100 = all killed)
Conditions in all cases: 10 µM unless noted
SK-MEL-2 melanoma = tested on: SK-MEL-2 melanoma
EKVX NSCLC = tested on: EKVX NSCLC
SN12C renal = tested on: SN12C renal
UO-31 renal = tested on: UO-31 renal
TK-10 renal = tested on: TK-10 renal
ACHN renal = tested on: ACHN renal
CAKI-1 renal = tested on: CAKI-1 renal
A498 renal = tested on: A498 renal
CCRF-CEM leukemia = tested on: CCRF-CEM leukemia
MOLT-4 leukemia = tested on: MOLT-4 leukemia

SMILES	growth (SK-MEL-2 melanoma)	growth (EKVX NSCLC)	growth (SN12C renal)	growth (UO-31 renal)	growth (TK-10 renal)	growth (ACHN renal)	growth (CAKI-1 renal)	growth (A498 renal)	growth (CCRF-CEM leukemia)	growth (MOLT-4 leukemia)
Cc1oc2c(Cc3ccc(NC(=O)c4ccc(Cl)cc4)cc3)ncnc2c1C(=O)NO	88.3% (inactive)	102% (inactive)	103% (inactive)	85.4% (inactive)	95.6% (inactive)	106% (inactive)	98.9% (inactive)	85.2% (inactive)	90.9% (inactive)	82.5% (inactive)
COc1cc(F)c(/C=C/c2cc(/C=C/c3cc(OC)c(OC)cc3F)n(-c3cc(F)cc(F)c3)n2)cc1OC	59.5% (inactive)	57.7% (inactive)	72.5% (inactive)	85.4% (inactive)	68.9% (inactive)	117% (inactive)	98.5% (inactive)	92.4% (inactive)	51.9% (inactive)	71.5% (inactive)
COc1ccc(-c2cc(-c3cccc(Cl)c3)c(C#N)c(=O)[nH]2)c(OC)c1	105% (inactive)	95.2% (inactive)	97.1% (inactive)	85.3% (inactive)	103% (inactive)	97.2% (inactive)	90.9% (inactive)	68.2% (inactive)	-2.24% (active)	103% (inactive)
O=C1/C(=C/c2cn(-c3ccccc3)nc2-c2ccccc2)SC(=S)N1c1ccc(Cl)cc1	97.4% (inactive)	81.9% (inactive)	69.2% (inactive)	65.7% (inactive)	91.8% (inactive)	81.9% (inactive)	75.2% (inactive)	67% (inactive)	54% (inactive)	74.7% (inactive)
COc1cc(/C=C(/c2ccccc2)[N+](=O)[O-])c(OC)c2c1OCO2	-23% (active)	-10.5% (active)	-39% (active)	-100% (active)	-88.1% (active)	-70.1% (active)	-65.2% (active)	-14% (active)	-6.26% (active)	-10.5% (active)
COc1ccc(C2=C(CN)C(O)NC(=NCC(=O)c3ccc4ccccc4c3)N2)cc1 (stereo not given)	99.9% (inactive)	113% (inactive)	103% (inactive)	81% (inactive)	98.1% (inactive)	94.5% (inactive)	94.5% (inactive)	118% (inactive)	110% (inactive)	98% (inactive)
COC(=O)[C@H]1Cc2c([nH]c3ccccc23)[C@@H](c2cccs2)N1	97.2% (inactive)	96.3% (inactive)	102% (inactive)	93% (inactive)	86.7% (inactive)	111% (inactive)	89.8% (inactive)	93.2% (inactive)	101% (inactive)	103% (inactive)
CCOC(=O)C1=C(C)NC(=O)NC1c1c(Cl)n(-c2ccccc2)c2ccccc12 (stereo not given)	102% (inactive)	96.8% (inactive)	92.7% (inactive)	54.2% (inactive)	98.9% (inactive)	85.1% (inactive)	70.7% (inactive)	78.2% (inactive)	3.16% (active)	78.8% (inactive)
O=C1C(c2c[nH]c3ccccc23)=C(c2coc3cc(Br)ccc23)C(=O)N1O	97.4% (inactive)	84.3% (inactive)	97.9% (inactive)	73.4% (inactive)	137% (inactive)	110% (inactive)	100% (inactive)	54.4% (inactive)	89.4% (inactive)	98.9% (inactive)
CCN1C(=O)N(c2ccccc2)C2NC(=S)N(/N=C/C=C/c3ccccc3)C21 (stereo not given)	16.8% (inactive)	23.2% (inactive)	19.8% (inactive)	35.5% (inactive)	50.1% (inactive)	21.7% (inactive)	29.6% (inactive)	6.81% (active)	3.8% (active)	8.35% (active)
OCCN1CCN(CC/C=C2\c3ccccc3Sc3ccc(Cl)cc32)CC1	46.5% (inactive) and -10.9% (active)	80.8% (inactive) and 60.3% (inactive)	63% (inactive) and 64.3% (inactive)	39.9% (inactive) and 2.89% (active)	57.7% (inactive)	58.5% (inactive) and 71.1% (inactive)	53.5% (inactive)	45.4% (inactive) and 60.5% (inactive)	-17.7% (active) and 23.8% (inactive)	-52.7% (active) and -10.3% (active)
NNCCc1ccccc1	100% (inactive) and 106% (inactive)	101% (inactive) and 86.2% (inactive)	96.2% (inactive) and 93% (inactive)	77.5% (inactive)	118% (inactive)	92% (inactive) and 89.9% (inactive)	99.7% (inactive) and 88.3% (inactive)	105% (inactive) and 88.4% (inactive)	90.9% (inactive) and 106% (inactive)	104% (inactive) and 96.4% (inactive)
Cc1ccc(NC(=O)N/C(N)=N/c2nc(=O)c3ccccc3s2)cc1	106% (inactive)	93.7% (inactive)	93.8% (inactive)	90.4% (inactive)	116% (inactive)	102% (inactive)	86.9% (inactive)	63% (inactive)	-23% (active)	99.8% (inactive)
CCOc1ccc(C(=O)Cc2ccccc2)cc1	103% (inactive) and 118% (inactive)	98.5% (inactive) and 101% (inactive)	103% (inactive) and 105% (inactive)	91.3% (inactive) and 107% (inactive)	85.1% (inactive) and 92.3% (inactive)	107% (inactive) and 115% (inactive)	103% (inactive) and 99.6% (inactive)	79.6% (inactive) and 87.5% (inactive)	97.6% (inactive)	94.4% (inactive) and 99.2% (inactive)
CC(=O)Nc1c(I)c(NC(C)=O)c(I)c(C(=O)O)c1I	111% (inactive) and 93.8% (inactive)	102% (inactive) and 90.6% (inactive)	102% (inactive) and 106% (inactive)	76.3% (inactive) and 88.3% (inactive)	120% (inactive) and 101% (inactive)	96.9% (inactive) and 112% (inactive)	89.8% (inactive) and 91.3% (inactive)	107% (inactive) and 123% (inactive)	95.9% (inactive) and 105% (inactive)	96.9% (inactive) and 90.1% (inactive)
O=C(CC1(O)C(=O)Nc2ccc(Br)cc21)c1ccc(Cl)cc1 (stereo not given)	97.2% (inactive)	93.8% (inactive)	102% (inactive)	75.9% (inactive)	123% (inactive)	113% (inactive)	98.9% (inactive)	97.7% (inactive)	103% (inactive)	101% (inactive)
Cc1ccc(C(=O)N(CCCN)[C@@H](c2nc3cc(Cl)ccc3c(=O)n2Cc2ccccc2)C(C)C)cc1	-43% (active)	-7.16% (active)	-15.6% (active)	5.01% (active)	-33.5% (active)	-28.3% (active)	4.04% (active)	-4.18% (active)	1.72% (active)	-29.3% (active)
Cc1nc2sc(C(=O)Nc3cccc(Cl)c3C)c(N)c2cc1C(O)c1ccccc1 (stereo not given)	38.9% (inactive)	41.6% (inactive)	9.22% (active)	40.6% (inactive)	49.7% (inactive)	22.5% (inactive)	30.9% (inactive)	-11.6% (active)	20.4% (inactive)	13% (inactive)
COc1ccc(N2CCN(S(=O)(=O)c3oc(-c4ccccc4)nc3C#N)CC2)cc1	72.4% (inactive)	118% (inactive)	68.9% (inactive)	85.9% (inactive)	71.6% (inactive)	79.2% (inactive)	107% (inactive)	128% (inactive)	4.32% (active)	3.95% (active)
O=C(CN1C(=O)S/C(=C\C(Cl)=C\c2ccccc2)C1=O)NC1C=CS(=O)(=O)C1 (stereo not given)	9.43% (active)	17.7% (inactive)	-13.2% (active)	-78% (active)	-14.7% (active)	-57.5% (active)	16.9% (inactive)	97.2% (inactive)	7.5% (active)	4.12% (active)
COc1cc2c(cc1OCCCOC1=C=C=C(c3ccc4c(c3)c3cc(-c5ccc(OCCCOc6cc7c(cc6OC)C(=O)N6CCC[C@H]6C=N7)cc5)ccc3n4S(=O)(=O)c3ccc(C)cc3)C=C1)N=C[C@@H]1CCCN1C2=O	-20.6% (active)	94.5% (inactive)	-17.2% (active)	39.1% (inactive)	221% (inactive)	7.74% (active)	-19.8% (active)	76.9% (inactive)	40.3% (inactive)	-11.6% (active)
c1ccc(Cc2cccc[n+]2C(c2ccccc2)c2ccccc2)cc1	11.6% (inactive)	30% (inactive)	71.5% (inactive)	82.7% (inactive)	62.9% (inactive)	94.7% (inactive)	94.4% (inactive)	90.1% (inactive)	48.6% (inactive)	59.3% (inactive)
O=C1OCC2=C1C(c1cccc(C(F)(F)F)c1)c1cc3c(cc1N2CCO)OCCO3 (stereo not given)	26.1% (inactive)	49.1% (inactive)	46% (inactive)	47.4% (inactive)	54.4% (inactive)	33.7% (inactive)	30.5% (inactive)	16% (inactive)	9.36% (active)	16.8% (inactive)
Cc1ccc(/C=C2\COc3ccc(O)c(O)c3C2=O)cc1	48.8% (inactive)	28.2% (inactive)	-77.6% (active)	-97.3% (active)	8.12% (active)	-77.6% (active)	-27.6% (active)	6.45% (active)	3.17% (active)	1.48% (active)
COCCn1cc(-c2nc(-c3cn(CCOC)c4ncccc34)cs2)c2ccccc21	59.9% (inactive)	27.9% (inactive)	107% (inactive)	98.6% (inactive)	33.3% (inactive)	91.6% (inactive)	94.6% (inactive)	123% (inactive)	128% (inactive)	122% (inactive)
